This passage reports growth results from PubChem BioAssay (NCI).

Common to all, as to assay: NCI-60 one-dose screen, 48 h (100 = growth as untreated, 0 = no growth, -100 = all killed)
Settings in all cases: 10 µM unless noted

The test system of experiment [1] is DU-145 prostate.
Experiment [2] deals with K-562 leukemia.
Experiment [3] concerns MALME-3M melanoma.
In experiment [4] the test system is MDA-MB-231 breast.
The subject of experiment [5] is RXF 393 renal.
The test system of experiment [6] is SF-268 CNS.
For experiment [7], the system named is SF-295 CNS.
In experiment [8] the test system is SF-539 CNS.
The subject of experiment [9] is UACC-257 melanoma.
For experiment [10], the system named is M14 melanoma.

This is part of a sample that, as a whole, favours compounds with a hit. Of some 83,000 tested, about 20% had one in any assay.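 Assay: single dose, 48 h. Readout: percent growth (0 = no net growth; negative = cell death). Active: <10.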 A number with no mark means an inactive call. Calls of active or inactive are those of the source.

In the case of `O=c1[nH]ccc2nc(N3CCC(O)CC3)nc(Nc3ccc(N4CCOCC4)cc3)c12`, the growth was 59.8% in experiment [1]; 70.1% in [2]; 28.4% in experiment [3]; 64.3% in experiment [4]; 15.6% in [5]; 61.9% in experiment [6]. The growth in [7] is 108%; in experiment [8] it was 28.7%; in experiment [9] it was 53.2%; in [10] it was 41.4%.

As for `O=c1[nH]c2ccccc2n1C1CCN(CCOc2ccccc2)CC1`, the growth in [1] is 73.4%; in experiment [2], 11.4%; in [3] it was 99.9%; in experiment [4], 91.3%; in [5], 28%; in [6], 92.8%. Further, the growth in [7] was 76.9%; in [8] it was 106%; in experiment [9], 95.1%; in experiment [10], 97%.

As to `COc1ccc2c(c1)C(=O)/C(=C/c1ccc(OCC(=O)Nc3nccs3)cc1)O2`, the growth is -37.4% (active) in [1]; -27.3% (active) in [2]; -42.2% (active) in experiment [3]; 46.2% in experiment [4]; 31.8% in [5]; -68.5% (active) in experiment [6]. In addition, the growth in experiment [7] is 57.5%; in experiment [8], -85% (active); in [9], 84.9%; in experiment [10], 37.3%.

For the molecule `CCCCn1c(=O)c2c(nc3n2CCCN3CCc2ccc(OCC(=O)NCCN(CC)CC)cc2)n(CCCC)c1=O`, the growth in experiment [1] is 66.1%; in experiment [2] it was -6.6% (active); in experiment [3] it was -52.9% (active); in experiment [4], 14.4%; in experiment [5], 47.2%; in [6], 63.2%. Further, the growth is -22.3% (active) in [7], 54.7% in experiment [8], -39% (active) in [9] and -79.2% (active) in experiment [10].

For `COc1ccc(C2CC(c3cccc(OC)c3)=NN2C(=O)c2cc(OC)c(OC)c(OC)c2)cc1` (stereo not given), the growth is -24.7% (active) in experiment [1]; 5.93% (active) in experiment [2]; 37.7% in [3]; 33.6% in [4]; 23.4% in experiment [5]; 41.4% in [6]. The growth in experiment [7] was 7.64% (active); in experiment [8] it was -16% (active); in experiment [9], 65%; in experiment [10], 16.5%.

For the molecule `O=C(Nc1ccc(-n2cc(-c3ccncc3)c(-c3ccc(Cl)c(O)c3)n2)cc1)N1CCOCC1`, the growth in [1] is 109%; in [2] it was 89.9%; in experiment [3], 92.1%; in [4], 105%; in [5], 135%; in experiment [6] it was 99.9%. The growth in experiment [7] is 96.4%; in experiment [8] it was 92.7%; in experiment [9] it was 109%; in experiment [10], 97%.

Turning to `CNC(=O)c1cc(Oc2ccc3nc(Nc4ccc(Cl)c(C(F)(F)F)c4)ccc3c2)ccn1`, the growth in [1] was 75.7%; in [2], 40.4%; in experiment [3] it was 82.9%; in experiment [4] it was 77.8%; in experiment [5], 74.6%; in experiment [6], 66.5%. Further, the growth is 66% in experiment [7], 84.8% in experiment [8], 46.8% in [9] and 48.2% in [10].

With `Cc1ccc2[nH]c(=O)c3c(c2c1)OC(N)=C(C#N)C31c2cc(Br)ccc2-c2ccc(Br)cc21`, the growth in experiment [1] is 29.1%; in experiment [2], 60.7%; in experiment [3], 54.9%; in experiment [4], 39.1%; in experiment [5] it was 65.8%; in experiment [6] it was 78%. Moreover, the growth in [7] is 70.1%; in experiment [8] it was 85.5%; in [9] it was 76.8%; in experiment [10] it was 55.1%.

Regarding `CCN(CC)CCN1CC(O)=C(c2nc(-c3ccc(Cl)cc3)cs2)C1=N`, the growth in experiment [1] was 66.4%; in experiment [2], 1.62% (active); in experiment [3], -44.3% (active); in experiment [4] it was 12.6%; in experiment [5] it was 25%; in [6], 4.19% (active). The growth is 24% in [7], -69.8% (active) in experiment [8], -38.4% (active) in [9] and -57.1% (active) in experiment [10].

As for `COc1cccc(-c2nn(-c3ccccc3)cc2-c2ccnc(NCCCNC(=O)Nc3ccc(Cl)c(Cl)c3)c2)c1`, the growth in [1] was 22.1%; in [2] it was -13.6% (active); in experiment [3], -27.1% (active); in experiment [4], -37.2% (active); in experiment [5], 9.74% (active); in experiment [6], 13.9%. Further, the growth is -4.97% (active) in experiment [7], 1.74% (active) in experiment [8], -29.6% (active) in [9] and -52% (active) in [10].

Consider `Cc1ccc(/C=C2\C(=O)N(C)c3ccc(S(=O)(=O)Nc4ccc(C(C)(C)C)cc4)cc32)s1`, for which the growth in experiment [1] was 38.9%; in experiment [2], 66.7%; in experiment [3], 42.5%; in [4] it was 21.2%; in experiment [5], 42.1%; in [6], 26.7%. In addition, the growth in [7] is 42.6%; in experiment [8], 19.4%; in [9], 76%; in experiment [10], 67%.

For `CCOC(=O)C/C(C)=N\NC(=O)c1ccncc1`, the growth in experiment [1] is 107%; in [2], 93.2%; in experiment [3], 83.8%; in experiment [4], 102%; in experiment [5] it was 72.3%; in [6], 101%. Moreover, the growth is 92.9% in experiment [7], 97.7% in experiment [8], 107% in experiment [9] and 106% in [10].

Turning to `Cc1cc(N2CCCC2)nc(NCc2cc(Nc3ccnc4cc(Cl)ccc34)ccc2F)n1`, the growth was -65.9% (active) in [1]; -31.9% (active) in experiment [2]; -66.9% (active) in [3]; -69.8% (active) in experiment [4]; -64.9% (active) in experiment [5]; -56.2% (active) in experiment [6]. The growth in experiment [7] is -87.5% (active); in experiment [8], -70.4% (active); in experiment [9] it was -64% (active); in experiment [10], -80.3% (active).
